For some assays here: Entries with a potency or affinity are not part of this list. Calls of active or inactive are those of the source. The rule behind the calls is not given here.
How the values were obtained:
[1] = Ebola virus entry assay, green fluorescence channel
[2] = Ebola virus entry assay, blue channel fluorescence
[3] = Ebola virus entry assay, green channel fluorescence
[4] = Ebola virus entry assay, reporter ratio channel; AC50: Channel type: primary unless noted; outcome: Channel type: primary unless noted
[5] = Ebola virus entry assay, blue channel (ratio component)
Throughout, for efficacy: 0% is about no effect.

CC1(C)S[C@@H]2[C@H](NC(=O)C(c3ccccc3)S(=O)(=O)O)C(=O)N2[C@H]1C(=O)O (stereo partly specified)
inactive: efficacy [1] 24.6% | outcome [2] | outcome [3] | outcome [4] | outcome [5]

COc1c2occc2cc2ccc(=O)oc12
inactive: efficacy [1] -15% | outcome [2] | outcome [3] | outcome [4] | outcome [5]

O=C(CCCN1CCC2(CC1)C(=O)NCN2c1ccccc1)c1ccc(F)cc1
inactive: efficacy [1] -27.3% | outcome [3]
active: AC50 [2] 1.78 µM

OC[C@@H](O)[C@@H](O[C@@H]1O[C@H](CO)[C@H](O)[C@H](O)[C@H]1O)[C@H](O)[C@@H](O)CO
inactive: efficacy [1] -17.2% | outcome [2] | outcome [3] | outcome [4] | outcome [5]

CC(=O)Nc1ncc([N+](=O)[O-])s1
inactive: efficacy [1] 20.3% | outcome [2] | outcome [3] | outcome [4] | outcome [5]

CCCCCCOc1ccccc1C(N)=O
inactive: efficacy [1] -13.5% | outcome [2] | outcome [3] | outcome [4] | outcome [5]

CCCCCC[C@@H](CCC)C(=O)O
inactive: efficacy [1] 13.6% | outcome [2] | outcome [3] | outcome [4] | outcome [5]

O=C(O)Cc1ccc(-c2ccccc2)cc1
inactive: efficacy [1] 14.2% | outcome [2] | outcome [3] | outcome [4] | outcome [5]

CCc1cc(S(=O)(=O)O)c2cc(C(C)C)cccc1-2
inactive: efficacy [1] 18.8% | outcome [2] | outcome [3] | outcome [4] | outcome [5]

COc1ccc2cccc(CCNC(C)=O)c2c1
inactive: efficacy [1] -16.7% | outcome [2] | outcome [3] | outcome [4] | outcome [5]

COC(=O)C1=C(C)NC(C)=C(C(=O)OCCc2ccc(N3CCN(C(c4ccccc4)c4ccccc4)CC3)cc2)C1c1cccc([N+](=O)[O-])c1 (stereo unspecified)
inactive: efficacy [1] -12.1% | outcome [2] | outcome [3] | outcome [4] | outcome [5]

O=S(=O)(O)c1ccc2nc(-c3ccccc3)[nH]c2c1
inactive: efficacy [1] -32.6% | outcome [2] | outcome [3] | outcome [4] | outcome [5]

O=C(O)CCCCCCCC(=O)O
inactive: efficacy [1] 17.2% | outcome [2] | outcome [3] | outcome [4] | outcome [5]

CC(=O)OCC[N+](C)(C)C
inactive: efficacy [1] -18% | outcome [2] | outcome [3] | outcome [4] | outcome [5]

C[n+]1c2cc(N)ccc2cc2ccc(N)cc21 (tested in a mixture with another compound)
inactive: efficacy [1] 129%

Nc1ncnc(Nc2ccccc2)n1
inactive: efficacy [1] -14.2% | outcome [2] | outcome [3] | outcome [4] | outcome [5]

CNCCCCOc1ccccc1Cc1ccccc1
inactive: efficacy [1] 68.3%
active: AC50 [2] 5.62 µM

O=C(O)c1cc(=O)c2ccccc2o1
inactive: efficacy [1] -28.1% | outcome [2] | outcome [3] | outcome [4] | outcome [5]

CC[N+](CC)(CCNC(=O)C(=O)NCC[N+](CC)(CC)Cc1ccccc1Cl)Cc1ccccc1Cl
inactive: efficacy [1] -9.71% | outcome [2] | outcome [3] | outcome [4] | outcome [5]

COc1cc(NS(=O)(=O)c2ccc(N)cc2)nc(C)n1
inactive: efficacy [1] -19.1% | outcome [2] | outcome [3] | outcome [4] | outcome [5]

Cc1cc(O)c2ccccc2c1O
inactive: efficacy [1] 13.4% | outcome [2] | outcome [3] | outcome [4] | outcome [5]

Nc1nc(N)c(-c2ccccc2)s1
inactive: efficacy [1] 13% | outcome [2] | outcome [3] | outcome [4] | outcome [5]

COc1cc(OC)nc(O[C@H](C(=O)O)C(OC)(c2ccccc2)c2ccccc2)n1
inactive: efficacy [1] 36.2% | outcome [2] | outcome [3] | outcome [4] | outcome [5]

CCCC(=O)OCOC(=O)C1=C(C)NC(C)=C(C(=O)OC)C1c1cccc(Cl)c1Cl (stereo unspecified)
inactive: efficacy [1] 17.3% | outcome [2] | outcome [3] | outcome [4] | outcome [5]

CCOP(=S)(OCC)Oc1ccc2c(C)c(Cl)c(=O)oc2c1
inactive: efficacy [1] 16.9% | outcome [2] | outcome [3] | outcome [4] | outcome [5]

O=c1cc[nH]c(=O)[nH]1
inactive: efficacy [1] 11.9% | outcome [2] | outcome [3] | outcome [4] | outcome [5]

C[C@]12C=CC(=O)C=C1CC[C@@H]1[C@@H]2C(=O)C[C@@]2(C)[C@H]1CC[C@]2(O)C(=O)CO
inactive: efficacy [1] -19.9% | outcome [2] | outcome [3] | outcome [4] | outcome [5]

CCOC(=O)c1ccc(O)c(O)c1
inactive: efficacy [1] -26.2% | outcome [2] | outcome [3] | outcome [4] | outcome [5]

O=C(OCC1(COC(=O)c2cccnc2)CCCC(COC(=O)c2cccnc2)(COC(=O)c2cccnc2)C1O)c1cccnc1
inactive: efficacy [1] -19.2% | outcome [2] | outcome [3] | outcome [4] | outcome [5]

Nc1cc(=O)[nH]c(N)n1
inactive: efficacy [1] -17.6% | outcome [2] | outcome [3] | outcome [4] | outcome [5]

COc1ccc(NS(=O)(=O)c2ccc(N)cc2)nn1
inactive: efficacy [1] 8.59% | outcome [2] | outcome [3] | outcome [4] | outcome [5]

CN1C[C@@H]2C[C@H]1CN2c1cc2c(cc1F)c(=O)c(C(=O)O)cn2C1CC1
inactive: efficacy [1] 18.4% | outcome [2] | outcome [3] | outcome [4] | outcome [5]

Cc1cccc(C(=O)O)c1O
inactive: efficacy [1] 15.1% | outcome [2] | outcome [3] | outcome [4] | outcome [5]

CC(C)Cn1cnc2c(N)nc3ccccc3c21
inactive: efficacy [1] -30.7% | outcome [2] | outcome [3] | outcome [4] | outcome [5]

CCOC(=O)C1=C(C)NC(C)=C(C(=O)OC)C1c1cccc([N+](=O)[O-])c1 (stereo unspecified)
inactive: efficacy [1] 20.7% | outcome [2] | outcome [3] | outcome [4] | outcome [5]

C[C@@H]1CCC[C@H](C)N1
inactive: efficacy [1] -7.35% | outcome [2] | outcome [3] | outcome [4] | outcome [5]

Cc1cc(NS(=O)(=O)c2ccc(N)cc2)no1
inactive: efficacy [1] 21.6% | outcome [2] | outcome [3] | outcome [4] | outcome [5]

O=C(O)CN1C(=O)c2cccc3cccc(c23)C1=O
inactive: efficacy [1] 11.9% | outcome [2] | outcome [3] | outcome [4] | outcome [5]

O=S(=O)(O)c1cc(I)c(O)c2ncccc12
inactive: efficacy [1] 29.1% | outcome [2] | outcome [3] | outcome [4] | outcome [5]

CC(O)C(=O)O (stereo unspecified)
inactive: efficacy [1] 12.5% | outcome [2] | outcome [3] | outcome [4] | outcome [5]

CCCCCCCCCCOc1cc2c(=O)c(C(=O)OCC)c[nH]c2cc1OCC
inactive: efficacy [1] 11% | outcome [2] | outcome [3] | outcome [4] | outcome [5]

N=C(N)N
inactive: efficacy [1] 19.5% | outcome [2] | outcome [3] | outcome [4] | outcome [5]

Cc1cc(O)c2c(O)c3c(O)cccc3cc2c1
inactive: efficacy [1] 34.7% | outcome [2] | outcome [3] | outcome [4] | outcome [5]

COC(=O)c1ccc(O)cc1
inactive: efficacy [1] 13.3% | outcome [2] | outcome [3] | outcome [4] | outcome [5]

O=C(CCBr)N1CCN(C(=O)CCBr)CC1
inactive: efficacy [1] 10.2% | outcome [2] | outcome [3] | outcome [4] | outcome [5]

CCCc1c(OCCCCc2nn[nH]n2)ccc(C(C)=O)c1O
inactive: efficacy [1] 28.7% | outcome [2] | outcome [3] | outcome [4] | outcome [5]

O=C1[C@@H]2[C@H]3CC[C@H](C3)[C@@H]2C(=O)N1CCCCN1CCN(c2ncccn2)CC1
inactive: efficacy [1] -13.3% | outcome [2] | outcome [3] | outcome [4] | outcome [5]

CC(C)C(=O)Nc1cccc(C(F)(F)F)c1
inactive: efficacy [1] 16.7% | outcome [2] | outcome [3] | outcome [4] | outcome [5]

O=C1CC2(CCCC2)CC(=O)N1
inactive: efficacy [1] -26.6% | outcome [2] | outcome [3] | outcome [4] | outcome [5]

CC(C(=O)O)c1ccc(/C=C2\CCCCC2=O)cc1 (stereo unspecified)
inactive: efficacy [1] 13.8% | outcome [2] | outcome [3] | outcome [4] | outcome [5]

CCCCOC(=O)c1ccc(O)cc1
inactive: efficacy [1] -26.2% | outcome [2] | outcome [3] | outcome [4] | outcome [5]

Oc1ccccc1
inactive: efficacy [1] 23.9% | outcome [2] | outcome [3] | outcome [4] | outcome [5]

COC(=O)/C=C\C(=O)OC
inactive: efficacy [1] 24.5% | outcome [2] | outcome [3] | outcome [4] | outcome [5]

O=C(O)Cc1cccc(-c2cc(CCCCCCc3ccc(O[C@H]4O[C@H](CO)[C@@H](O)[C@H](O)[C@@H]4O)c(-c4cccc(CC(=O)O)c4)c3)ccc2O[C@H]2O[C@H](CO)[C@@H](O)[C@H](O)[C@@H]2O)c1
inactive: efficacy [1] -7.69% | outcome [2] | outcome [3] | outcome [4] | outcome [5]

CCCCCCCCCCCCOCCO
inactive: efficacy [1] -11.3% | outcome [2] | outcome [3] | outcome [4] | outcome [5]

N#CC1(c2ccc(F)cc2)CCC(=O)CC1
inactive: efficacy [1] 28.6% | outcome [2] | outcome [3] | outcome [4] | outcome [5]

CN=C(NC#N)NCCSCc1csc(N=C(N)N)n1
inactive: efficacy [1] -13.8% | outcome [2] | outcome [3] | outcome [4] | outcome [5]

Cc1ccc(O)c2ncccc12
inactive: efficacy [1] 17.9% | outcome [2] | outcome [3] | outcome [4] | outcome [5]

CC(C)=CCC/C(C)=C/CC/C(C)=C/CCC(=O)OC/C=C(\C)CCC=C(C)C
inactive: efficacy [1] 10.8% | outcome [2] | outcome [3] | outcome [4] | outcome [5]

Cc1nc2c([nH]1)c(=O)n(C)c(=O)n2Cc1ccco1
inactive: efficacy [1] 40.2% | outcome [2] | outcome [3] | outcome [4] | outcome [5]

CN(C)C(=O)COC(=O)Cc1ccc(OC(=O)c2ccc(N=C(N)N)cc2)cc1
inactive: efficacy [1] -14.4% | outcome [2] | outcome [3] | outcome [4] | outcome [5]
